Data published in PubChem BioAssay (NCATS).
Records with an inconclusive call do not appear. The source made the active and inactive calls. The call rests on the fitted dose curve; in most records, active means well fitted curve in the direction sought with a large enough effect; inconclusive means small, poorly fitted or top-dose-only effect, or another doubt; inactive means no such curve, though single readings can be large; an effect the other way counts as inactive or inconclusive.

Key:
[1] = molecular target: Rap guanine nucleotide exchange factor 3 (Homo sapiens) (UniProt O95398); test: Confirmatory qHTS for antagonist of cAMP-regulated guanine nucleotide exchange factor 3 (EPAC1) (AID 1645880); further: nearly all actives have a fitted effect of over 55% in size
How it was run: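 Nucleotide exchange uses 100 nM EPAC1, 250 nM RAP1B-BODIPY-GDP and 50 uM GDP, with compounds in a concentration-titration series. After 5 min at room temperature, fluorescence (480 nm ex/540 nm em) is read every 5 min for 30 min. Data are normalized to control ATA and DMSO.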

[2] = molecular target: Rap guanine nucleotide exchange factor 3 (Homo sapiens) (UniProt O95398); test: Confirmatory qHTS for agonist of cAMP-regulated guanine nucleotide exchange factor 3 (EPAC1) (AID 1645881);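 further: EPAC1 catalysed release of BODIPY-GDP from Rap1B seen as fluorescence loss; nearly all actives have a fitted effect of over 75% in size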
[3] = molecular target: Rap guanine nucleotide exchange factor 4 (Homo sapiens) (UniProt Q8WZA2); test: Confirmatory qHTS for agonist of cAMP-regulated guanine nucleotide exchange factor 4 (EPAC2) (AID 1645884);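 further: nucleotide exchange releases bodipy-GDP from Rap1 and this lowers its fluorescence; nearly all actives have a fitted effect of over 65% in size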
[4] = molecular target: Rap guanine nucleotide exchange factor 4 (Homo sapiens) (UniProt Q8WZA2); test: Confirmatory qHTS for antagonist of cAMP-regulated guanine nucleotide exchange factor 4 (EPAC2) (AID 1645885); further: nearly all actives have a fitted effect of over 25% in size; further: potency means the concentration at half of the fitted maximal effect
[5] = molecular target: Rap guanine nucleotide exchange factor 3 (Homo sapiens) (UniProt O95398); test: Counterscreen qHTS for antagonist of cAMP-regulated guanine nucleotide exchange factor 3 (EPAC1) (AID 1645888);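 further: fluorescence loss as bound BODIPY-GDP is released from Rap1B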
How it was run: (§1)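 Measured: fluorescence of BODIPY-GDP bound to Rap1B, which falls as exchange proceeds. Conditions include 50 uM competing GDP, 5 and 30 min reads, and a later cAMP challenge for antagonist detection.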

[6] = molecular target: Rap guanine nucleotide exchange factor 3 (Homo sapiens) (UniProt O95398); test: Counterscreen qHTS for agonist of cAMP-regulated guanine nucleotide exchange factor 3 (EPAC1) (AID 1645889); further: nearly all actives have a fitted effect of over 40% in size
How it was run: as §1

[7] = NCATS anti-infectives library activity on HEK293 viability as a counter-qHTS vs the C. elegans viability qHTS (AID 1745854);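 further: HEK293 cells exposed to compounds for 24 hr before the viability read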
How it was run: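 HEK293 cells (1,500/well) exposed 24 hr at 37C to 1:5 titrations, up to 41.7 uM final; counter-screen to a C. elegans viability qHTS. Viability by CellTiter-Glo luminescence after 10 min at room temperature; digitonin as control.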

[8] = molecular target: Metallo-beta-lactamase type 2 (Klebsiella pneumoniae) (UniProt C7C422); test: qHTS to identify inhibitors of the New Delhi Metallo-beta-lactamase (NDM): assay validation screen against the NCATS LOPAC Collection (AID 1794843);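 further: nitrocefin turnover by NDM-1 measured as 485 nm absorbance at plateau; series mostly up to about 38 µM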
How it was run: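 NDM-1 at 2 nM final in 50 mM HEPES pH 7.0 with 1 uM ZnSO4 and 0.01% Tween20 was preincubated with library compounds in DMSO. Nitrocefin (50 uM stock) was then added, and absorbance at 485 nm was read at the kinetic plateau.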

[9] = molecular target: Phospholipid hydroperoxide glutathione peroxidase GPX4 (Homo sapiens) (UniProt P36969); test: Primary qHTS Assay for Inhibitors of Recombinant Selenoprotein Glutathione Peroxidase 4 (GPX4) (AID 1845192); conditions: outcome: dose series up to 50 µM unless noted; further: nearly all actives have a fitted effect of over 65% in size
How it was run: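 GR-coupled readout: 100 nM GR, 1 mM GSH, 0.5 mM NADPH; NADPH fluorescence (ex 340/em 450 nm) read at t=0 and after 15 min RT. GPX4 200 nM, preincubated 30 min with compound; substrate 0.5 mM CHP.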

[10] = molecular target: Glutathione peroxidase 1 (Homo sapiens) (UniProt P07203); test: Primary qHTS Assay for Inhibitors of Recombinant Selenoprotein Glutathione Peroxidase 1 (GPX1) (AID 1845191); further: nearly all actives have a fitted effect of over 65% in size
How it was run: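 Recombinant GPX1 (10 nM final) was preincubated with compound for 30 min at room temperature, then reacted with 1 mM GSH, 0.5 mM CHP, 0.5 mM NADPH and 100 nM glutathione reductase; NADPH fluorescence (340/450 nm) was read at 0 and 15 min.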

[11] = Primary qHTS for inhibitors of nuclear receptor binding SET domain protein 2 (NSD2) in an RCH-ACV wild type WT cells (2C) (AID 1645877); further: nearly all actives have a fitted effect of over 70% in size; further: potency means the concentration at half of the fitted maximal effect
[12] = molecular target: Luciferin 4-monooxygenase (Photinus pyralis) (UniProt P08659); test: Primary firefly luciferase (FLuc) qHTS assay for identification of artifact compounds. (AID 1845220); further: series mostly up to about 54 µM; nearly all actives have a fitted effect of over 60% in size
How it was run: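 Reaction readout was CCD-imaged luminescence, taken 5 min after adding 10 nM purified firefly enzyme to compound-treated wells holding 10 uM luciferin and ATP in pH 7.6 buffer.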

[13] = system: Nanoluciferase (engineered Oplophorus gracilirostris luciferase); test: Primary Nanoluciferase (NLuc) qHTS assay for identification of artifact compounds. (AID 1845222);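 further: NLuc secreted into diluted conditioned medium of S16 cells; series mostly up to about 54 µM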
How it was run: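 Concentration-response data were obtained by luminescence after 5 min with Nano-Glo substrate at 1:100. The enzyme was diluted S16 NLuc-expressing cell medium, preincubated with compound for 15 min at RT. Curves were fitted with a 4-parameter Hill model.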

Measured: Potency

Sequence of Glutathione peroxidase 1 (Homo sapiens) (P07203 whole entry, looked up): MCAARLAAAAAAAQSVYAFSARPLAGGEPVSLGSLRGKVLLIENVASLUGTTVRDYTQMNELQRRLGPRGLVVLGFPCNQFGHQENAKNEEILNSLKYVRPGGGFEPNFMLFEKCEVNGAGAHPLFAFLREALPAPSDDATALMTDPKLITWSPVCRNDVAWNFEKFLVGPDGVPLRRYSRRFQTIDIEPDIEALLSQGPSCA
Sequence of Rap guanine nucleotide exchange factor 3 (Homo sapiens) (O95398 whole entry, looked up): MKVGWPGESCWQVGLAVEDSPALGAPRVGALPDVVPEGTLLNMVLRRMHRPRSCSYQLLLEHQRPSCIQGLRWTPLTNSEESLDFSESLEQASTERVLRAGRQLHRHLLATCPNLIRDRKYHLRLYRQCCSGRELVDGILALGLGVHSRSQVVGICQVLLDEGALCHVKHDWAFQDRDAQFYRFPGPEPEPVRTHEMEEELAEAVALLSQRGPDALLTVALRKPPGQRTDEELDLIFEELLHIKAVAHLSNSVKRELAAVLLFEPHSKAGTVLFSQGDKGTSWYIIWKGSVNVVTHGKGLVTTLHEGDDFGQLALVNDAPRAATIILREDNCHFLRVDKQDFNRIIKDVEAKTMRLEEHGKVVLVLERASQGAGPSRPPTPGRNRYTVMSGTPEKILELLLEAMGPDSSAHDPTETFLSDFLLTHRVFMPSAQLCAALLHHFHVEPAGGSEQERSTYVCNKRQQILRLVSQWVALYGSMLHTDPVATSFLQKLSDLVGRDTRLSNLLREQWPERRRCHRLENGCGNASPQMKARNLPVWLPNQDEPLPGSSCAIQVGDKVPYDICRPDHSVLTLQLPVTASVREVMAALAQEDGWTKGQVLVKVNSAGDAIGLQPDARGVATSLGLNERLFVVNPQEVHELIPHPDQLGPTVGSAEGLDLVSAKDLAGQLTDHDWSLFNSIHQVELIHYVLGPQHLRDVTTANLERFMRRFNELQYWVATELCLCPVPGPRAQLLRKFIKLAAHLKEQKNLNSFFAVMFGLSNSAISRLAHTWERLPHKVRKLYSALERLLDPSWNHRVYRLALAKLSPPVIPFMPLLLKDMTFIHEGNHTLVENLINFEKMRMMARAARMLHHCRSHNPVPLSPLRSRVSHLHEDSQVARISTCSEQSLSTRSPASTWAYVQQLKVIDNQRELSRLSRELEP
Sequence of Rap guanine nucleotide exchange factor 4 (Homo sapiens) (Q8WZA2 whole entry, looked up): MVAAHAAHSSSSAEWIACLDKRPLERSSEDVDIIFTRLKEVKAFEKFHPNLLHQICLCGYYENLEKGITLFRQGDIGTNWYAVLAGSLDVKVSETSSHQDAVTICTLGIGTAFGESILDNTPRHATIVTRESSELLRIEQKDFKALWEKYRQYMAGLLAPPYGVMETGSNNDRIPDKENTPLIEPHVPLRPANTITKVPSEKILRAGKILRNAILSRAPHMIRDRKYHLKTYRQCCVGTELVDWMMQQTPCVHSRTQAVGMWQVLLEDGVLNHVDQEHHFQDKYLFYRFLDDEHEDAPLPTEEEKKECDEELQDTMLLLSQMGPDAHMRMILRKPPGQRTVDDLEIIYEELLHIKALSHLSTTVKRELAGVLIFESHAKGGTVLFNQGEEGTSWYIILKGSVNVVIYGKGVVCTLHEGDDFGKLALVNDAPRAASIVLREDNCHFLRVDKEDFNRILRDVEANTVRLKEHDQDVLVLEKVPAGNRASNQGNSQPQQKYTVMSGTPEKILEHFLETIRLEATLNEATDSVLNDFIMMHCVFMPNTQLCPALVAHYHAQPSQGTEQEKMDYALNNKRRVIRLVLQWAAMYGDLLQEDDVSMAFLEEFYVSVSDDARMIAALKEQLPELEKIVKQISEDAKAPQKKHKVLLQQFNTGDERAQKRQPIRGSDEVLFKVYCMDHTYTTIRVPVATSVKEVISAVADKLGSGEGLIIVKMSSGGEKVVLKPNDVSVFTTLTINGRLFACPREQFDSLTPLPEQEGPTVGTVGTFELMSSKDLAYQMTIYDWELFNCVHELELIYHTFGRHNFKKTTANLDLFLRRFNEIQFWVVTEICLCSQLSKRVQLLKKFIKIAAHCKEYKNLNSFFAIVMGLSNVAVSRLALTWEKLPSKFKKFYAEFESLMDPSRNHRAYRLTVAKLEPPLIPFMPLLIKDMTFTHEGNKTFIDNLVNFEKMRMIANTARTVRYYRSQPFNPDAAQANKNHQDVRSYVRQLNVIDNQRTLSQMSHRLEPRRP
Sequence of Phospholipid hydroperoxide glutathione peroxidase GPX4 (Homo sapiens) (P36969 whole entry, looked up): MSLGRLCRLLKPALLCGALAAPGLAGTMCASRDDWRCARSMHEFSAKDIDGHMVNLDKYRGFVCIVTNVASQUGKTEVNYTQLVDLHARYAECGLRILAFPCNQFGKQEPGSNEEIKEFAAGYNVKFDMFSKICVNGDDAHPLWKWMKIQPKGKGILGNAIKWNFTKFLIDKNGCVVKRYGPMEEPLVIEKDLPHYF
Sequence of Metallo-beta-lactamase type 2 (Klebsiella pneumoniae) (C7C422 whole entry, looked up): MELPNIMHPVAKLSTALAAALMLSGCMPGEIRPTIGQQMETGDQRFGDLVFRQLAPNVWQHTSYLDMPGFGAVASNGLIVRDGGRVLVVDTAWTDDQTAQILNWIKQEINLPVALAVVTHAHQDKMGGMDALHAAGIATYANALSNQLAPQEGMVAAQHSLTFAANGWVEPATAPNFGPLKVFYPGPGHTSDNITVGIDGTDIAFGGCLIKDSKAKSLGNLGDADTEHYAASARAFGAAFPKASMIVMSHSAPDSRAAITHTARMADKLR

COc1cc(Cc2cnc(N)nc2N)cc(OC)c1OC
inactive: [1] | [2] | [3] | [4] | [5] | [6] | [7] | [8] | [9]

Cc1nc2sccn2c(=O)c1CCN1CCC(=C(c2ccc(F)cc2)c2ccc(F)cc2)CC1
inactive: [1] | [2] | [3] | [8] | [10] | [9]
active: [4] 44.1 µM

CCN(CC)CCNC(=O)c1ccc(NC(C)=O)cc1
inactive: [11] | [10]

CC(C)(C)c1ccc(C(=O)CCCN2CCC(OC(c3ccccc3)c3ccccc3)CC2)cc1
active: [11] 9.44 µM
inactive: [10]

O=C(O)CP(=O)(O)O
inactive: [11] | [10] | [9]

CCN1CCc2nc(N)oc2CC1
inactive: [11] | [9]

COC(=O)[C@H]1[C@H]2C[C@@H]3c4[nH]c5cc(OC)ccc5c4CCN3C[C@H]2C[C@@H](OC(=O)c2cc(OC)c(OC)c(OC)c2)[C@@H]1OC
inactive: [11] | [9] | [12] | [13]

N[C@@H](COP(=O)(O)O)C(=O)O
inactive: [11] | [10] | [9]

CC(C)[N+](C)(CCOC(=O)C1c2ccccc2Oc2ccccc21)C(C)C
inactive: [11] | [10] | [9]

c1ccc2c(c1)CCCC2C1=NCCN1 (stereo not given)
inactive: [11] | [10]

CC(N=C(NC#N)Nc1ccncc1)C(C)(C)C (stereo not given)
inactive: [11] | [10] | [9]
